These results are taken from PubChem BioAssay (NCATS).

The structures appear in SMILES notation. A number with no mark means an inactive call. Records with an inconclusive call do not appear. Activity calls are given as the source filed them. Unless noted, calls come from the whole dose curve; as a rule, active = well fitted curve in the direction sought with a large enough effect; inconclusive = small, poorly fitted or top-dose-only effect, or another doubt; inactive = no such curve, though single readings can be large; an effect the other way counts as inactive or inconclusive.

Test [1] is described as follows: qHTS assay for measurement of the activity of small molecule inhibitors on Zika virus induced Caspase-3 activity in human iPSC derived neural progenitor cells (hNPCs) (AID 1224857). Note: nearly all actives have a fitted effect of over 65% in size. The method in brief:
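Caspase-3/7 induction by a 6-hour ZIKV infection was quantified with a luminescent Caspase-Glo 3/7 reagent incubated 30 minutes at room temperature. Compounds were preincubated with hNPCs for 1 hour; inhibition was calculated against uninfected and infected control wells.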

A short description of test [2]: qHTS assay for measurement of the activity of small molecule inhibitors on Zika virus induced Caspase-3 activity in human astrocytoma cells (AID 1224859). The procedure, abridged:
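In SNB-19 cells plated at 250 cells/well and grown 16-20 h, compounds were applied 1 h before ZIKV (2 FFU/cell). Six hours later caspase-3/7 luminescence was recorded.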
For orientation: Quantitative high-throughput screening tests each substance at several concentrations.

Test [3] can be described thus: qHTS assay to identify small molecule inhibitors of chordoma cells - UCH-2 (AID 1259356). Note: potency is the fitted concentration of half-maximal effect.
The nature of test [4]: Natriuretic polypeptide receptor (hNpr1) antagonism - Pilot counterscreen GloSensor control cell line (AID 1347045; calls by dose curve; note: series mostly up to about 38 µM). The method in brief:
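HEK293 cells carrying the GloSensor cGMP sensor (GIP/pGS-40F) were loaded with 2% GloSensor reagent for 2 h, exposed to compounds for 30 min, and then stimulated with 50 uM sodium nitroprusside for 20 min at room temperature.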

The target of test [5] is Atrial natriuretic peptide receptor 1 (Homo sapiens) (UniProt P16066). Briefly: Natriuretic polypeptide receptor (hNpr1) antagonism - Pilot screen (AID 1347049; calls by dose curve;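 note: agonist-evoked cGMP luminescence read 20 min after hNppA addition; series mostly up to about 58 µM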). The method in brief: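 Readout is cGMP-driven firefly luciferase luminescence in HEK293 cells carrying hNpr1 and a PDE5-domain GloSensor, read before and 20 min after 0.1 nM hNppA stimulation. Cells had 2% substrate reagent for 2 h and test compound for 30 min.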
Sequence of Atrial natriuretic peptide receptor 1 (Homo sapiens) (P16066 whole entry, looked up): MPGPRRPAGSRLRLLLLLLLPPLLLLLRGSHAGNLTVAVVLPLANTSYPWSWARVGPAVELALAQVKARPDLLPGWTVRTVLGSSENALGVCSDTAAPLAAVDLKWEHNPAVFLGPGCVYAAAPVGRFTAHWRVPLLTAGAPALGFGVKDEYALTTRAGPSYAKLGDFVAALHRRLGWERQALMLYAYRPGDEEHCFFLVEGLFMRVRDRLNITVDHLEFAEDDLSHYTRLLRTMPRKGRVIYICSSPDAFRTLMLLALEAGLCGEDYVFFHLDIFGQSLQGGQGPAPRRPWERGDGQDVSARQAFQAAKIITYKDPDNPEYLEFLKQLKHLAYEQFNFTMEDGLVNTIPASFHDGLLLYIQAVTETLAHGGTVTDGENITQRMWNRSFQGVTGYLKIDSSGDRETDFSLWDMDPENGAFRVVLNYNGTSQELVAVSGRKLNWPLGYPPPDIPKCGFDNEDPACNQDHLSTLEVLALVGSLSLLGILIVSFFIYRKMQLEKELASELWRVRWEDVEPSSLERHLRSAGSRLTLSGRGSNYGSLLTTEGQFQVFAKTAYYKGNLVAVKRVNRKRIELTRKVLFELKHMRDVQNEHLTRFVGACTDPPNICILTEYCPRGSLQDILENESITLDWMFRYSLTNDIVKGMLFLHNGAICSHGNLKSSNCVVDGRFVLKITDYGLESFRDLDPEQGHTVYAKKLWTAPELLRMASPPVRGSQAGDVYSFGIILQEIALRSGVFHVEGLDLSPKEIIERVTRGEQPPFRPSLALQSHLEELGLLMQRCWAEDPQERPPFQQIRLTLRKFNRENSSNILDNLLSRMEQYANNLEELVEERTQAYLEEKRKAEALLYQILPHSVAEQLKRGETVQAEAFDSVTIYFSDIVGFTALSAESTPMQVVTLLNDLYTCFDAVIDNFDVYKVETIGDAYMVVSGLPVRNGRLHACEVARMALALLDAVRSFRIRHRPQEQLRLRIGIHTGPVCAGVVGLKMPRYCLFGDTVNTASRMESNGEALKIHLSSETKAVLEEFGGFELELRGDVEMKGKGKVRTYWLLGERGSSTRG

For test [6], the target named is Atrial natriuretic peptide receptor 2 (Homo sapiens) (UniProt P20594). In words: Natriuretic polypeptide receptor (hNpr2) antagonism - Pilot subtype selectivity assay (AID 1347050; calls by dose curve; note: potency is the fitted concentration of half-maximal effect). The method in brief:
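Pilot selectivity screen against hNpr2: HEK293 cGMP-sensor cells are treated with LOPAC1280 compounds, then with hNppC peptide at 1 nM final. The cGMP-driven luminescence change over 20 min at room temperature is the read-out.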

The nature of test [7]: NS1 protein of Zika virus - qHTS assay to identify small molecule inhibitors in human HEK 293 cells (AID 1347053). Note: series mostly up to about 46 µM; nearly all actives have a fitted effect of over 55% in size. The method in brief: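 HEK 293; 20 h pre-culture, 37 C/5% CO2; cpd 1 h pre-infection; ZIKV MR766, MOI = 0.5, 24 h, 37 C; TR-FRET NS1 readout (two anti-NS1 Abs); norm. to no-virus vs infected.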
The target in test [8] is T1, Tyrosine-protein phosphatase non-receptor type substrate 1 (Homo sapiens) + Leukocyte surface antigen CD47 (Homo sapiens) (UniProt P78324+Q08722). Briefly: CD47-SIRPalpha protein protein interaction - LANCE assay qHTS validation (AID 1347057; active = well fitted curve in the direction sought with a large enough effect in the signal ratio, with a control signal flat, not every such curve was filed as active; the % refers to the signal ratio; note: series mostly up to about 38 µM). The method in brief: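 First, His-tagged CD47 and Eu-labelled anti-His antibody met the compound for 30 min; next, site-specifically biotinylated SIRPalpha was added for 30 min; finally streptavidin-APC was added before reading the TR-FRET ratio.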
T1 sequence (P78324 whole entry, looked up): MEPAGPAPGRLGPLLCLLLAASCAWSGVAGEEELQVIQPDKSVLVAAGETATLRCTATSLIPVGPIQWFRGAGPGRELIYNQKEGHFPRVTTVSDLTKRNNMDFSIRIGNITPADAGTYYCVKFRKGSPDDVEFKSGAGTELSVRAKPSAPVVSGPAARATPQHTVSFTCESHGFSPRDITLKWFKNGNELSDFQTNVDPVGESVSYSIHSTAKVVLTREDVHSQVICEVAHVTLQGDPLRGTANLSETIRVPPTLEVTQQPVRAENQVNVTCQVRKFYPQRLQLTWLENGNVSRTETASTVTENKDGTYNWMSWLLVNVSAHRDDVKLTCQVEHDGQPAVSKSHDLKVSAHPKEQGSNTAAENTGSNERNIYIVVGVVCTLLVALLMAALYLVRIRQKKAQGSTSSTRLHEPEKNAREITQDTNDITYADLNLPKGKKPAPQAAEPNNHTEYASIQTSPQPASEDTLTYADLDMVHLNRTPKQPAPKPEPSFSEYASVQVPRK
T1 sequence (Q08722 whole entry, looked up): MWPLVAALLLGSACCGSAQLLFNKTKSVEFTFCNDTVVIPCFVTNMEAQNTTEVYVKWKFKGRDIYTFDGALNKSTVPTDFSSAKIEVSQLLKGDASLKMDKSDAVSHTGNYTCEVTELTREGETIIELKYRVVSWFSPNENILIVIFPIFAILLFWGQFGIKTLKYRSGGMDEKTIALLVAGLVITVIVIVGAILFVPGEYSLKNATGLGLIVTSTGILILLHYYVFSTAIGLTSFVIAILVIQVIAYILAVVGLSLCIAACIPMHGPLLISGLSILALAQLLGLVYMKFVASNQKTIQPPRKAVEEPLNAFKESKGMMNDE

Test [9] concerns the target T1, Tyrosine-protein phosphatase non-receptor type substrate 1 (Homo sapiens) + Leukocyte surface antigen CD47 (Homo sapiens). In words: CD47-SIRPalpha protein protein interaction - HTRF assay qHTS validation (AID 1347058; active = well fitted curve in the direction sought with a large enough effect in the signal ratio, not every such curve was filed as active; the % refers to the signal ratio;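 note: recombinant soluble extracellular CD47 with His tag and biotinylated SIRPalpha domains; series mostly up to about 38 µM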). The procedure, abridged:
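TR-FRET read (Ch1/Ch2 ratio) of soluble extracellular CD47 and Avi-biotinylated SIRPalpha domains in PBS pH 7.4 with 0.05% IGEPAL; 7-point compound titration. Sequential 30 min room-temperature steps; non-biotinylated SIRPalpha as control inhibitor.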
In general terms: TR-FRET usually uses a lanthanide donor and a delayed reading to cut background.

The target is the same in test [10]. In words: CD47-SIRPalpha protein protein interaction - Alpha assay qHTS validation (AID 1347059).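 Note: bead proximity luminescence from CD47 binding SIRPalpha after compound preincubation with SIRPalpha.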 The method in brief:
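Binding is measured by AlphaScreen proximity: Ni-NTA acceptor beads capture His-CD47, streptavidin donor beads capture biotin-SIRPalpha. Each of three additions (SIRPalpha with compound, CD47, beads) incubates 30 min at room temperature protected from light.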

The target of test [11] is Parathyroid hormone/parathyroid hormone-related peptide receptor (Homo sapiens) (UniProt Q03431). Briefly: qHTS for PTHR1 Agonists: Optimization Screen against the NCGC LOPAC library (AID 1347079).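 Note: GloSensor cAMP luminescence in HEK-293 GP2 cells expressing human PTHR1 with IBMX.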 The procedure, abridged: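 Compounds were tested across a qHTS titration. PTHR1-expressing GP2 cells report cAMP rises via GloSensor luminescence after 1 hr compound exposure at 37C with IBMX present.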
Sequence of Parathyroid hormone/parathyroid hormone-related peptide receptor (Homo sapiens) (Q03431 whole entry, looked up): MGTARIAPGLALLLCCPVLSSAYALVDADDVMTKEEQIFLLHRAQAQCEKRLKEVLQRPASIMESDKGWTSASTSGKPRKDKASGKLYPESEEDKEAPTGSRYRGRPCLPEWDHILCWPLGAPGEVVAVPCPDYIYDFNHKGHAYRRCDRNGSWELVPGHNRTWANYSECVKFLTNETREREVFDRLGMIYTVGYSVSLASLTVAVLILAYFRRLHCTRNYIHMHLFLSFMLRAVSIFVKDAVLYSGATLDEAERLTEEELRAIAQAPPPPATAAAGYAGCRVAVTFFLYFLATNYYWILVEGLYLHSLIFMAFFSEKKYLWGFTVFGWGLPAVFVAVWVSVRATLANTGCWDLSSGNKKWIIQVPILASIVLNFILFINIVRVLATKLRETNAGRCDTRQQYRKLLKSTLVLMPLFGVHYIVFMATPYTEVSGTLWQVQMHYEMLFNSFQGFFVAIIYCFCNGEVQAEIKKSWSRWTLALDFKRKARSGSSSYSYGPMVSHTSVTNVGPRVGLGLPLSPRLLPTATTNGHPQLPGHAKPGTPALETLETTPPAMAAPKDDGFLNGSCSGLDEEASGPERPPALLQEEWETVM

Test [12] is described as follows: qHTS of pediatric cancer cell lines to identify multiple opportunities for drug repurposing: Primary screen for TC32 cells (AID 1347089). Note: nearly all actives have a fitted effect of over 60% in size. The procedure, abridged:
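qHTS, TC32, 48 h drug treatment, CellTiter-Glo luminescence as a proxy for metabolically active cells; primary top concentration 46 µM (MIPE 11-pt, NPC 8-pt); confirmatory 11-pt.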

A short description of test [13]: qHTS of pediatric cancer cell lines to identify multiple opportunities for drug repurposing: Primary screen for DAOY cells (AID 1347090). Note: series mostly up to about 46 µM; nearly all actives have a fitted effect of over 55% in size. The method in brief:
(§1)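 Cell viability, CellTiter-Glo luminescence; 500-1,000 cells/well, 8- or 11-point titration, 48 h compound exposure at 37 degrees C, 5% CO2. Controls: DMSO neutral, bortezomib 2.3 µM final as positive.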

A short description of test [14]: qHTS of pediatric cancer cell lines to identify multiple opportunities for drug repurposing: Primary screen for SJ-GBM2 cells (AID 1347091). Note: potency is the fitted concentration of half-maximal effect. The method in brief: as §1
Test [15] in a line: P-glycoprotein substrates identified in KB-8-5-11 adenocarcinoma cell line, qHTS therapeutic library screen (AID 1346987). Note: nearly all actives have a fitted effect of over 65% in size. Note: potency is the fitted concentration of half-maximal effect. The procedure, abridged:
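KB-8-5-11: colchicine-selected sub-line of KB-3-1 over-expressing P-gp; assay medium lacked colchicine. 72 h drug exposure at 37 degree C, CellTiter-Glo.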

Sequence of Atrial natriuretic peptide receptor 2 (Homo sapiens) (P20594 whole entry, looked up): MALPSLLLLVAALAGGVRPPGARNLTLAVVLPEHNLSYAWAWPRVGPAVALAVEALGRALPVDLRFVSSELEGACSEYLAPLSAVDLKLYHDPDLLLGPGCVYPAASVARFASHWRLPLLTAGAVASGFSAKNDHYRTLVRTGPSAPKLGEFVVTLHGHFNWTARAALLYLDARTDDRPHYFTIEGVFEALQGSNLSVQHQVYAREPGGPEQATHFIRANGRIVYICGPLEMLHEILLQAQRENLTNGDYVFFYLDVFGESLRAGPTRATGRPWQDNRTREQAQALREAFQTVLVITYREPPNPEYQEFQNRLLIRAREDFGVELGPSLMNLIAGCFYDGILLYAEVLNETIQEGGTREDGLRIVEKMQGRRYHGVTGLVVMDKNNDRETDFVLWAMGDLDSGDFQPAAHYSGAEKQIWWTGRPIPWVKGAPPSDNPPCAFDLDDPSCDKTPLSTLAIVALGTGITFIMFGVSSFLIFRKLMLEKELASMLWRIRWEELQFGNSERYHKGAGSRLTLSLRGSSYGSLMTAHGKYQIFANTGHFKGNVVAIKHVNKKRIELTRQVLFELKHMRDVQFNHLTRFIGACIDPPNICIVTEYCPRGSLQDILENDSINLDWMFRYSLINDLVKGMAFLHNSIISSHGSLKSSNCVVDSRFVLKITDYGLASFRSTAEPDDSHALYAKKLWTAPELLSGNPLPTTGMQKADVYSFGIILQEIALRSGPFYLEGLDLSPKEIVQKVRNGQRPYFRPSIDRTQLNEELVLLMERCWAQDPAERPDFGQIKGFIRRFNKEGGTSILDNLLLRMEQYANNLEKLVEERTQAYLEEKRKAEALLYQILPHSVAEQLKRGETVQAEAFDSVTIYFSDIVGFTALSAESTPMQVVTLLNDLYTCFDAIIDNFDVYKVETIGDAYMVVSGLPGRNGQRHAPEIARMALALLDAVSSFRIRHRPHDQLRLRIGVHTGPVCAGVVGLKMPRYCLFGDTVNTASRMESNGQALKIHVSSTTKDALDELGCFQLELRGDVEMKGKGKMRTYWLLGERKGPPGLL

On to `CN(C)C(=O)Oc1ccc[n+](C)c1`, for which the call in test [1], in test [2], in test [7], in [8], in [9] and in test [11] was inactive. Besides, the Potency result in test [3], in [4], in [5], in test [6], in test [10] and in test [12] was “inactive” in each case. Moreover, the Potency result in test [13] and in test [14] was “inactive” throughout.

Consider `CCCC(C(=O)OCCN(CC)CC)(c1ccccc1)c1ccccc1`, for which the compound was classed as inactive in test [1], in [2], in [7], in [9] and in [11]. Besides, the Potency entry in [3], in [4], in [5] and in [10] was “inactive” each time. Further, the values for the Potency in test [15] and in test [6] were 13 µM (active) and 10.4 µM (active), respectively.

`COc1ccc(CCN(C)CCCC(C#N)(c2cc(OC)c(OC)c(OC)c2)C(C)C)cc1OC` (stereo unspecified): the call in test [1], in test [2], in test [7], in [8], in test [9] and in [11] was inactive. Moreover, the Potency entry in test [3], in [4], in [5], in test [6], in test [10] and in test [13] was “inactive” in each case. In addition, the Potency result in test [14] is “inactive”.

For `CN(C)[C@@H]1C(=O)C(C(N)=O)=C(O)[C@@]2(O)C(=O)C3=C(O)c4c(O)ccc(Cl)c4[C@@H](O)[C@H]3C[C@@H]12`, the compound was classed as inactive in test [1], in [2], in test [7], in test [8] and in test [11]. Besides, the Potency entry in test [3], in [15], in [4], in [5], in test [6] and in test [13] was “inactive” each time. Besides, the Potency entry in test [14] is “inactive”.

As for `NC(=O)N1c2ccccc2C=Cc2ccccc21`, the outcome in [1], in test [2], in test [7], in [8] and in [9] was inactive. Besides, the Potency entry in [3], in test [15], in test [5], in [6], in [10] and in test [12] was “inactive” each time. Moreover, the Potency entry in [13] and in test [14] was “inactive” throughout.

Consider `c1cnc(N2CCN(Cc3ccc4c(c3)OCO4)CC2)nc1`, for which the call in [1], in test [2], in test [7], in [8], in test [9] and in [11] was inactive. Moreover, the Potency result in [3], in test [4], in [5], in test [6], in test [10] and in [12] was “inactive” in each case. Besides, the Potency entry in test [13] and in test [14] was “inactive” in each case.

Turning to `Cc1ccc(/C(=C\CN2CCCC2)c2ccccn2)cc1`, the compound was called inactive in test [1], in [2], in test [7], in test [8], in test [9] and in test [11]. Moreover, the Potency result in test [3], in test [4], in test [5], in test [6], in test [10] and in [12] was “inactive” each time. Besides, the Potency entry in test [13] and in test [14] was “inactive” throughout.

For `CN1C[C@H](C(=O)N[C@]2(C)O[C@@]3(O)[C@@H]4CCCN4C(=O)[C@H](Cc4ccccc4)N3C2=O)C[C@@H]2c3cccc4[nH]cc(c34)C[C@H]21`, the compound was classed as inactive in test [1], in [2], in test [7], in test [9] and in test [11]. Also, the Potency entry in [3], in test [15], in [4], in test [5], in test [6] and in test [12] was “inactive” in each case. Further, the Potency entry in test [13] is “inactive”.

On to `NC(=Nc1ccccc1)Nc1ccccc1`, for which the compound was classed as inactive in test [1], in test [2] and in [7]. Besides, the Potency result in [3], in test [15], in test [12], in test [13] and in test [14] was “inactive” throughout.

With `CNC1(C)C2CCC(C2)C1(C)C` (stereo unspecified), the outcome in [1], in [2], in test [7], in test [9] and in [11] was inactive. The Potency result in [3], in test [15], in test [4], in test [5], in test [6] and in test [10] was “inactive” each time. The Potency result in test [12], in test [13] and in test [14] was “inactive” throughout.

As to `CCN(CC)CCCN(c1ccccc1)C1Cc2ccccc2C1`, the compound was called inactive in [1], in test [2], in test [7], in [8], in test [9] and in [11]. The values for the Potency in [3] and in [15] were 23.1 µM (active) and 10.3 µM (active), respectively. For the same compound, the Potency result in test [4], in test [5], in test [10], in test [12] and in [13] was “inactive” in each case.

For `FC(F)(F)c1ccccc1-n1ccnc1`, the call in test [1], in test [2], in test [7], in [9] and in test [11] was inactive. The Potency entry in test [3], in test [15], in test [4], in [5], in [6] and in [10] was “inactive” throughout. The Potency result in test [12], in [13] and in [14] was “inactive” in each case.

As to `COc1cc2c(cc1OC)-c1cc(=Nc3c(C)cc(C)cc3C)n(C)c(=O)n1CC2`, the compound was called inactive in test [1], in [2] and in test [8]. Further, the Potency entry in test [3], in [4], in test [5] and in test [6] was “inactive” each time. Also, the Potency in [15] is 25.9 µM (active); in test [14] it was 16.8 µM (active).
